Structures are written as SMILES. Records with an inconclusive call do not appear. Values without a mark were called inactive. Activity calls are given as the source filed them. Calls come from the whole dose curve.

The record followed here is PubChem BioAssay (NCATS).

The target in the assay is Peroxisome proliferator-activated receptor delta (Homo sapiens) (UniProt Q03181). Put plainly: qHTS assay for small molecule agonists of peroxisome proliferator-activated receptor delta signaling (AID 588534).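 Note: 0% = DMSO basal wells and 100% = positive control agonist at 10 µM.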 The settings on record: HEK293T PPARdelta-UAS-bla, beta-lactamase ratio, 18 h; series mostly up to 76.7 µM; activation: at the top concentration. In short, it runs like this: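 Agonist-mode qHTS; reporter cells, 5 hrs 37 C pre-incubation; compound titration, 18 hrs 37 C; CCF4 dye, 2 hrs RT; fluorescence read. EC50/efficacy via Hill fit.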
Peroxisome proliferator-activated receptor delta (Homo sapiens), sequence (Q03181 whole entry, looked up): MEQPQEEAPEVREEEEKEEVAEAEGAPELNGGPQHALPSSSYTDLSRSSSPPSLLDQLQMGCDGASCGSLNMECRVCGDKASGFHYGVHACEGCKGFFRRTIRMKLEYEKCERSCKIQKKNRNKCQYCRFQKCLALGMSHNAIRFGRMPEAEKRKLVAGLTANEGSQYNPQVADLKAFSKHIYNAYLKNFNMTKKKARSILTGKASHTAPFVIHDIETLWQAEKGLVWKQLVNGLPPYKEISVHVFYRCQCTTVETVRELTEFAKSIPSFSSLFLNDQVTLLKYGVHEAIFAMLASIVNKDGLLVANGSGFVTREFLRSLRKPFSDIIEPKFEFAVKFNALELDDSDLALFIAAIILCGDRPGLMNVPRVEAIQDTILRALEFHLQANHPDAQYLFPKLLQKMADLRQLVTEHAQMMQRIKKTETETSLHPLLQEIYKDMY
(qHTS replaces the single test concentration by a dilution series.)
In the case of `O=C1CCCC/C=C/CCCCCCCCCO1`, the “activation” value was -1.89%.

As for `Cc1cccc([N+](=O)[O-])c1C`, the result was inactive. Regarding `CCCCCCCC(=O)OC`, the “activation” value is -1.86%. As for `O=C(/C=C/c1ccc(O)c(O)c1)OC1C[C@](O)(C(=O)O)C[C@@H](O)[C@H]1O` (stereo not given in full), the result was inactive. `C=CCCCC`: the “activation” value was 3.86%. The same measure, in the same setting: under `CC1CCCO1` (stereo not given) stands -10%. Consider `O=C(Cl)c1cc(Cl)cc(Cl)c1`, for which the “activation” value is -1.18%. The same measure, in the same setting: the figure for `CCCCCCCCC(=O)O` is 0.447%; for `CCC(O)OCCCOC` (stereo not given) it is 4.52%; for `CCN(Cc1cccc(S(=O)(=O)O)c1)c1ccc(C(=C2C=CC(=[N+](CC)Cc3cccc(S(=O)(=O)[O-])c3)C=C2)c2ccccc2)cc1` it is -6.62%.

For `C=CC(=O)OCCOc1ccccc1`, the “activation” value was 3.09%. As for `Cc1cccc(C)c1[N+](=O)[O-]`, the outcome was inactive. On to `Nc1nc(N)nc(-c2ccccc2)n1`, for which the “activation” value is -0.968%. Same read-out and setting: the figure for `CC(=O)c1ccccc1[N+](=O)[O-]` is 10.3%; for `CCCCCCCC/C=C\CCCCCCCCO` it is -1.04%.

For the compound `NC(N)=O`, the “activation” value is 8.47%. Take `NC(=O)c1ccc([N+](=O)[O-])cc1`: the “activation” value was 3.53%. For `CCCCC(CC)CN` (stereo not given), the outcome was inactive. As for `CCCCC(CC)CN1C(=O)C2C3C=CC(C3)C2C1=O` (stereo not given), the “activation” value is 10.9%. Take `O=C1CCCCCCCCCCC1`: the “activation” value is 2.77%. With `CCOCC(=O)O`, the “activation” value was 3.72%.

`Cc1ccc(Br)cc1`: the “activation” value is 0.0493%. The same measure, in the same setting: the figure for `COC(=O)CSc1cc(N=c2sc(=O)n3n2CCCC3)c(F)cc1Cl` is -5.98%.

Take `CCCC(=O)OC(=O)CCC`: the result was inactive. As for `CCCCCCC(C)OC(=O)COc1nc(F)c(Cl)c(N)c1Cl` (stereo not given), the “activation” value is -6.84%.

Regarding `CC(=O)OC(C)(C)C1CC=C(C)CC1` (stereo not given), the “activation” value was -1.79%. In the case of `CC(=O)Nc1ccc(C)cc1`, the “activation” value was -7.13%. For the compound `CC(=O)c1nccs1`, the “activation” value is 4.29%.

For the compound `Nc1ccc([N+](=O)[O-])c(N)c1`, the “activation” value was 11.9%. Regarding `CC12CCC(CC1=O)C2(C)C` (stereo not given), the result was inactive.

Consider `OC/C(Br)=C(\Br)CO`, for which the “activation” value was 10.6%. In the case of `Cc1cscn1`, the “activation” value is 4.87%. Turning to `Clc1nc(Cl)c(Cl)c(Cl)c1Cl`, the “activation” value was -4.3%. Same read-out and setting: under `CCCC=O` stands 3.07%.

As to `BrC(Br)C(Br)Br`, the “activation” value is 10.2%.

For the compound `Cc1ccc([N+](=O)[O-])c(N)c1`, the “activation” value was 10.7%. The same measure, in the same setting: the figure for `O=C(OCC1CCC2OC2C1)C1CCC2OC2C1` (stereo not given) is -0.235%. The same measure, in the same setting: the figure for `Cc1ccc2ncccc2c1` is 7.33%. Same read-out and setting: under `C[C@@H]1O[C@@H](O[C@@H]2[C@@H](O)[C@H](OCCc3ccc(O)c(O)c3)O[C@H](CO[C@@H]3O[C@H](CO)[C@@H](O)[C@H](O)[C@H]3O)[C@H]2OC(=O)/C=C/c2ccc(O)c(O)c2)[C@H](O)[C@H](O)[C@H]1O` stands -6.48%. For `Nc1cc([N+](=O)[O-])ccc1C(=O)O`, the result was inactive.
